{"source": "PubChem BioAssay AID1159580", "about": "(chemical genetic matrix, 2015)", "experiment": "chemical genetic growth profiling, strain panel (AID 1159580);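 further: tested at 20 µM; growth read once vehicle control cultures reached saturation at 30 °C; 1 = growth at the plate median or of vehicle wells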", "conditions": "S. cerevisiae deletion strains, growth OD", "note": "“And” between values parts separate entries of the source, which are not always exact repeats. Equal entries are not always repeated. In all, about 5,500 compounds went through this assay and about 2,000 (36%) were called active. About 18% were inconclusive and are not listed. No stated cut-off is given here; in the data, active means normalized growth mostly below about 0.91 (no sharp cut-off); inconclusive means no clear call, values can overlap the other calls; inactive means mostly above about 0.92. The list shows a part of the results.", "data": [{"compound": "CC(C)=CCc1c(O)cc2occ(-c3ccc4c(c3)OCO4)c(=O)c2c1O", "values": [{"measurement": "normalized growth", "setting": "locus YAL013W, strain DEP1, stronger effect = lower value", "result": "1.01 (inactive)"}, {"measurement": "normalized growth", "setting": "locus YAL021C, strain ccr4, stronger effect = lower value", "result": "1.05 (inactive)"}, {"measurement": "normalized growth", "setting": "locus YAL026C, strain drs2, stronger effect = lower value", "result": "0.865 (active)"}, {"measurement": "normalized growth", "setting": "locus YAL030W, strain snc1, stronger effect = lower value", "result": "0.996 (inactive)"}, {"measurement": "normalized growth", "setting": "locus YBL061C, strain skt5, stronger effect = lower value", "result": "0.864 (active)"}, {"measurement": "normalized growth", "setting": "locus YBR009C, strain hhf1, stronger effect = lower value", "result": "0.819 (active)"}, {"measurement": "normalized growth", "setting": "locus YBR021W, strain FUR4, stronger effect = lower value", "result": "0.991 (inactive)"}, {"measurement": "normalized growth", "setting": "locus YBR023C, strain chs3, stronger effect = lower value", "result": "0.855 (active)"}, {"measurement": "normalized growth", "setting": "locus YBR171W, strain sec66, stronger effect = lower value", "result": "0.981 (inactive)"}, {"measurement": "normalized growth", "setting": "locus YBR229C, strain ROT2, stronger effect = lower value", "result": "1.02 (inactive)"}, {"measurement": "normalized growth", "setting": "locus YBR231C, strain swc5, stronger effect = lower value", "result": "0.929 (inactive)"}, {"measurement": "normalized growth", "setting": "locus YBR279W, strain paf1, stronger effect = lower value", "result": "0.993 (inactive)"}, {"measurement": "normalized growth", "setting": "locus YCL011C, strain gbp2, stronger effect = lower value", "result": "0.909 (inactive)"}, {"measurement": "normalized growth", "setting": "locus YCL016C, strain dcc1, stronger effect = lower value", "result": "0.872 (active)"}, {"measurement": "normalized growth", "setting": "locus YCL029C, strain bik1, stronger effect = lower value", "result": "1.03 (inactive)"}, {"measurement": "normalized growth", "setting": "locus YCL061C, strain MRC1, stronger effect = lower value", "result": "0.909 (active)"}, {"measurement": "normalized growth", "setting": "locus YCL069W, strain vba3, stronger effect = lower value", "result": "0.888 (active)"}, {"measurement": "normalized growth", "setting": "locus YCR088W, strain abp1, stronger effect = lower value", "result": "0.998 (inactive)"}, {"measurement": "normalized growth", "setting": "locus YDL005C, strain med2, stronger effect = lower value", "result": "0.993 (inactive)"}, {"measurement": "normalized growth", "setting": "locus YDL035C, strain GPR1, stronger effect = lower value", "result": "1.01 (inactive)"}, {"measurement": "normalized growth", "setting": "locus YDL040C, strain nat1, stronger effect = lower value", "result": "1 (inactive)"}, {"measurement": "normalized growth", "setting": "locus YDL074C, strain BRE1, stronger effect = lower value", "result": "1.03 (inactive)"}, {"measurement": "normalized growth", "setting": "locus YDL101C, strain DUN1, stronger effect = lower value", "result": "1.01 (inactive)"}, {"measurement": "normalized growth", "setting": "locus YDL134C, strain PPH21, stronger effect = lower value", "result": "1.01 (inactive)"}, {"measurement": "normalized growth", "setting": "locus YDL185W, strain tfp1, stronger effect = lower value", "result": "1.03 (inactive)"}, {"measurement": "normalized growth", "setting": "locus YDL192W, strain arf1, stronger effect = lower value", "result": "1.03 (inactive)"}, {"measurement": "normalized growth", "setting": "locus YDR001C, strain nth1, stronger effect = lower value", "result": "1.01 (inactive)"}, {"measurement": "normalized growth", "setting": "locus YDR069C, strain doa4, stronger effect = lower value", "result": "0.957 (inactive)"}, {"measurement": "normalized growth", "setting": "locus YDR101C, strain arx1, stronger effect = lower value", "result": "1.01 (inactive)"}, {"measurement": "normalized growth", "setting": "locus YDR137W, strain rgp1, stronger effect = lower value", "result": "0.897 (inactive)"}, {"measurement": "normalized growth", "setting": "locus YDR150W, strain NUM1, stronger effect = lower value", "result": "1 (inactive)"}, {"measurement": "normalized growth", "setting": "locus YDR159W, strain sac3, stronger effect = lower value", "result": "0.888 (inactive)"}, {"measurement": "normalized growth", "setting": "locus YDR162C, strain NBP2, stronger effect = lower value", "result": "1.01 (inactive)"}, {"measurement": "normalized growth", "setting": "locus YDR195W, strain ref2", "result": "0.937 (inactive)"}, {"measurement": "normalized growth", "setting": "locus YDR297W, strain sur2, stronger effect = lower value", "result": "0.911 (active)"}, {"measurement": "normalized growth", "setting": "locus YDR318W, strain mcm21, stronger effect = lower value", "result": "1.02 (inactive)"}, {"measurement": "normalized growth", "setting": "locus YDR334W, strain swr1, stronger effect = lower value", "result": "0.967 (inactive)"}, {"measurement": "normalized growth", "setting": "locus YDR335W, strain msn5, stronger effect = lower value", "result": "0.917 (active)"}, {"measurement": "normalized growth", "setting": "locus YDR388W, stronger effect = lower value", "result": "1.02 (inactive)"}, {"measurement": "normalized growth", "setting": "locus YDR392W, strain spt3, stronger effect = lower value", "result": "0.67 (active)"}, {"measurement": "normalized growth", "setting": "locus YDR502C, strain sam2, stronger effect = lower value", "result": "1.01 (inactive)"}, {"measurement": "normalized growth", "setting": "locus YEL003W, strain gim4, stronger effect = lower value", "result": "0.932 (inactive)"}, {"measurement": "normalized growth", "setting": "locus YEL037C, strain rad23, stronger effect = lower value", "result": "0.994 (inactive)"}, {"measurement": "normalized growth", "setting": "locus YEL061C, strain CIN8 (second series), stronger effect = lower value", "result": "0.997 (inactive)"}, {"measurement": "normalized growth", "setting": "locus YEL061C, strain CIN8, stronger effect = lower value", "result": "1.01 (inactive)"}, {"measurement": "normalized growth", "setting": "locus YER015W, strain faa2, stronger effect = lower value", "result": "0.876 (active)"}, {"measurement": "normalized growth", "setting": "locus YER016W, strain bim1, stronger effect = lower value", "result": "0.997 (inactive)"}, {"measurement": "normalized growth", "setting": "locus YER110C, stronger effect = lower value", "result": "1.05 (inactive)"}, {"measurement": "normalized growth", "setting": "locus YER111C, strain swi4, stronger effect = lower value", "result": "1.02 (inactive)"}, {"measurement": "normalized growth", "setting": "locus YER155C, strain BEM2 (second series), stronger effect = lower value", "result": "0.911 (inactive)"}, {"measurement": "normalized growth", "setting": "locus YER155C, strain BEM2, stronger effect = lower value", "result": "1.01 (inactive)"}, {"measurement": "normalized growth", "setting": "locus YER167W, strain BCK2, stronger effect = lower value", "result": "1.02 (inactive)"}, {"measurement": "normalized growth", "setting": "locus YFR010W, strain ubp6, stronger effect = lower value", "result": "0.92 (inactive)"}, {"measurement": "normalized growth", "setting": "locus YGL078C, strain dbp3, stronger effect = lower value", "result": "1.03 (inactive)"}, {"measurement": "normalized growth", "setting": "locus YGL086W, strain mad1, stronger effect = lower value", "result": "1.05 (inactive)"}, {"measurement": "normalized growth", "setting": "locus YGL167C, strain pmr1, stronger effect = lower value", "result": "1 (inactive)"}, {"measurement": "normalized growth", "setting": "locus YGL173C, strain kem1, stronger effect = lower value", "result": "0.921 (inactive)"}, {"measurement": "normalized growth", "setting": "locus YGL227W, strain vid30, stronger effect = lower value", "result": "0.972 (inactive)"}, {"measurement": "normalized growth", "setting": "locus YGL240W, strain doc1, stronger effect = lower value", "result": "0.944 (inactive)"}, {"measurement": "normalized growth", "setting": "locus YGL248W, strain PDE1, stronger effect = lower value", "result": "1.02 (inactive)"}, {"measurement": "normalized growth", "setting": "locus YGL253W, strain hxk2, stronger effect = lower value", "result": "0.814 (active)"}, {"measurement": "normalized growth", "setting": "locus YGR078C, strain PAC10, stronger effect = lower value", "result": "0.997 (inactive)"}, {"measurement": "normalized growth", "setting": "locus YGR135W, strain pre9, stronger effect = lower value", "result": "0.993 (inactive)"}, {"measurement": "normalized growth", "setting": "locus YGR229C, strain SMI1, stronger effect = lower value", "result": "0.983 (inactive)"}, {"measurement": "normalized growth", "setting": "locus YGR252W, strain gcn5, stronger effect = lower value", "result": "1.03 (inactive)"}, {"measurement": "normalized growth", "setting": "locus YHR013C, strain ard1, stronger effect = lower value", "result": "1.17 [resistant] (active)"}, {"measurement": "normalized growth", "setting": "locus YHR027C, strain rpn1, stronger effect = lower value", "result": "0.805 (active)"}, {"measurement": "normalized growth", "setting": "locus YHR030C, strain SLT2, stronger effect = lower value", "result": "1.01 (inactive) and 0.843 (active)"}, {"measurement": "normalized growth", "setting": "locus YHR079C, strain IRE1 (second series), stronger effect = lower value", "result": "1.03 (inactive)"}, {"measurement": "normalized growth", "setting": "locus YHR079C, strain IRE1, stronger effect = lower value", "result": "0.8 (active)"}, {"measurement": "normalized growth", "setting": "locus YHR094C, strain hxt1, stronger effect = lower value", "result": "1.03 (inactive)"}, {"measurement": "normalized growth", "setting": "locus YHR129C, strain ARP1, stronger effect = lower value", "result": "1.01 (inactive)"}, {"measurement": "normalized growth", "setting": "locus YHR142W, strain chs7, stronger effect = lower value", "result": "0.74 (active)"}, {"measurement": "normalized growth", "setting": "locus YHR200W, strain rpn10, stronger effect = lower value", "result": "1.02 (inactive)"}, {"measurement": "normalized growth", "setting": "locus YIL066C, strain RNR3, stronger effect = lower value", "result": "1.01 (inactive)"}, {"measurement": "normalized growth", "setting": "locus YIL073C, strain SPO22, stronger effect = lower value", "result": "1.05 (inactive)"}, {"measurement": "normalized growth", "setting": "locus YIL125W, strain kgd1, stronger effect = lower value", "result": "1.03 (inactive)"}, {"measurement": "normalized growth", "setting": "locus YIR030C, strain dcg1, stronger effect = lower value", "result": "1.02 (inactive)"}, {"measurement": "normalized growth", "setting": "locus YJL092W, strain hpr5, stronger effect = lower value", "result": "0.962 (inactive)"}, {"measurement": "normalized growth", "setting": "locus YJL095W, strain BCK1 (second series), stronger effect = lower value", "result": "0.946 (inactive)"}, {"measurement": "normalized growth", "setting": "locus YJL095W, strain BCK1, stronger effect = lower value", "result": "0.984 (inactive) and 0.838 (active)"}, {"measurement": "normalized growth", "setting": "locus YJL115W, strain asf1, stronger effect = lower value", "result": "1.01 (inactive)"}, {"measurement": "normalized growth", "setting": "locus YJL129C, strain trk1, stronger effect = lower value", "result": "0.923 (inactive)"}, {"measurement": "normalized growth", "setting": "locus YJL134W, strain LCB3, stronger effect = lower value", "result": "1.01 (inactive)"}, {"measurement": "normalized growth", "setting": "locus YJL154C, strain vps35, stronger effect = lower value", "result": "1 (inactive)"}, {"measurement": "normalized growth", "setting": "locus YJL164C, strain tpk1, stronger effect = lower value", "result": "0.943 (inactive)"}, {"measurement": "normalized growth", "setting": "locus YJL166W, strain qcr8, stronger effect = lower value", "result": "0.862 (active)"}, {"measurement": "normalized growth", "setting": "locus YJL168C, strain set2, stronger effect = lower value", "result": "1.02 (inactive)"}, {"measurement": "normalized growth", "setting": "locus YJL187C, strain SWE1 (second series), stronger effect = lower value", "result": "1.01 (inactive)"}, {"measurement": "normalized growth", "setting": "locus YJL187C, strain SWE1, stronger effect = lower value", "result": "1 (inactive)"}, {"measurement": "normalized growth", "setting": "locus YJR043C, strain POL32, stronger effect = lower value", "result": "0.994 (inactive)"}]}]}
